tim10-1 inh: growth inhibitors of tim10-1 mutant yeast; 330,000 compounds, 2.2% hits; inhibition, % at 20 µM; S. cerevisiae tim10-1 ts strain growth, BacTiter-Glo, 24 h;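 active = inhibition of at least 40%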;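 also: mutant grown at 25 °C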
tim23-1 inh: tim23-1 yeast growth inhibition. S. cerevisiae tim23-1 growth, BacTiter-Glo luminescence, 24 h. inhibition, % at 20 µM. 330,000 compounds, 1.3% hits;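 active = growth inhibition of the mutant yeast at or above 50%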;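 also: temperature-sensitive mutant grown at 25 °C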
NALP3 yeast inh: inhibitors of NALP3 inflammasome in yeast | Yeast reconstituted NLRP3/ASC/caspase-1, beta-gal luminescence, 24 h | inhibition, % at 10 µM | 330,000 compounds, 0.39% hits;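 active = inhibition of 50% or more; inactive = inhibition below 50%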
TIM10 inh: TIM10 yeast growth inhibition; inhibition, % at 10 µM; AID 463195; S. cerevisiae TIM10 strain growth, BacTiter-Glo luminescence, 24 h; 330,000 compounds, 1.4% hits;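 active = inhibition of 40% or more at the single tested concentration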;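 also: wild-type TIM10 isogenic control strain grown at permissive 25 °C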
PfHsp90 set2: inhibits growth of yeast expressing Plasmodium falciparum Hsp90. S. cerevisiae expressing PfHsp90, BacTiter-Glo ATP, 48 h; yeast lacking PDR1 and PDR3 efflux regulators. inhibition, % at 9.4 µM. 310,000 compounds, 0.32% hits. AID 504621;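 active = every replicate shows inhibition above about 80%, whatever the replicate mean, limit read from the data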
tim10-1 confirm: tim10-1 yeast growth inhibition, confirmed; shares compounds with tim10-1 inh; S. cerevisiae tim10-1 ts strain growth, BacTiter-Glo, 24 h; inhibition, % at 20 µM; 7,400 compounds, 56% hits; AID 463213;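 active = inhibition of yeast growth at or above a set limit in either of two repeat tests at 20 µM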;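 also: tim10-1 mutant grown at permissive 25 °C to find synthetic lethal compounds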
tim10 confirm: TIM10 yeast growth inhibition, confirmed. S. cerevisiae tim10 strain growth, BacTiter-Glo luminescence, 24 h. shares compounds with TIM10 inh. 4,600 compounds, 63% hits. inhibition, % at 10 µM;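 active = inhibition of yeast growth at or above a set limit in either of two replicates at 10 µM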; also: this counterscreen used the strain with wild-type TIM10
tim23-1 confirm: tim23-1 yeast growth inhibition, confirmed | shares compounds with tim23-1 inh | S. cerevisiae tim23-1 growth, BacTiter-Glo luminescence, 24 h | inhibition, % at 20 µM | 4,400 compounds, 83% hits;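 active = inhibition above about 39% in either of two replicate wells at 20 µM, limit read from the data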;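 also: temperature-sensitive tim23-1 mutant grown at 25 °C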
Large screens that a line does not name were inactive (follow-up assays come after a bar, where shown). Most compounds without a hit are left out; they make up all but 3.7% or so of the library.

CSc1nnc2c3cc(F)ccc3n(C)c2n1	tim10-1 inh 48, tim23-1 inh 51, TIM10 inh 77, PfHsp90 set2 83 | tim10-1 confirm 61 | tim10 confirm 81 | tim23-1 confirm 50
O=C(NO)c1ccc(C(=O)N(C2CCCCC2)C2CCCCC2)cc1	tim10-1 inh 53, tim23-1 inh 64, TIM10 inh 51 (no result: PfHsp90 set2) | tim10-1 confirm 41 | tim10 confirm 39 | tim23-1 confirm 71
N#Cc1c(N2CCCC2)nc(N)c2c(N)nc(N3CCCC3)cc12	tim10-1 inh 60, tim23-1 inh 81, TIM10 inh 43 | tim10-1 confirm 54 | tim10 confirm 31 | tim23-1 confirm 89
COc1ccc(CC(=O)n2[nH]c(=O)cc(C)c2=O)cc1OC	none
Cn1c(=O)[nH]c(=O)c2c1nc1n2CC(COc2ccc3ccccc3c2)O1 (stereo unspecified)	none
COc1ccc(NC(=O)CSc2ncccc2C(=O)OC(C)C)cc1OC	none (no result: PfHsp90 set2)
C/C(CCc1ccccc1)=N\NC(=S)NCCc1ccccc1	none
Cc1ccc(C(=O)O/N=C2\CCCc3ccccc32)cc1	none (no result: PfHsp90 set2)
Cn1nc(C(=O)N2CCN(c3ccc([N+](=O)[O-])cc3)CC2)c2c1-c1ccccc1S(=O)(=O)C2	none
Cc1cc(C)c(S(=O)(=O)c2ccccc2)c(OC(=O)c2ccc(Cl)cc2Cl)n1	tim10-1 inh 46, tim23-1 inh 74, TIM10 inh 52 | tim10-1 confirm 42 | tim10 confirm inactive | tim23-1 confirm 76
Fc1c(F)c(F)c(N/N=C/c2c[nH]c3ccccc23)c(F)c1F	tim10-1 inh 59, tim23-1 inh 80, TIM10 inh 61 | tim10-1 confirm 55 | tim10 confirm inactive | tim23-1 confirm 43
O=C1c2ccccc2-c2n[nH]c3cccc1c23	tim10-1 inh 59, tim23-1 inh 67 | tim10-1 confirm inactive | tim23-1 confirm 67
COc1ccc(/C=C2/N=C(SC)NC2=O)cc1OC	none
CCOc1ncccc1C(=O)Nc1ccc(S(=O)(=O)N2CC(C)CC(C)C2)cc1 (stereo unspecified)	none
Cc1ccnc(N2C(=O)c3cccc4c([N+](=O)[O-])ccc(c34)C2=O)c1	tim10-1 inh 90, tim23-1 inh 74, TIM10 inh 90 | tim10-1 confirm 90 | tim10 confirm 97 | tim23-1 confirm 78
CCCCOc1cccc(-c2nnc(N)s2)c1	tim10-1 inh 53, tim23-1 inh 52 | tim10-1 confirm 36 | tim23-1 confirm 50
COC(=O)c1ccccc1NC(=O)c1cc([N+](=O)[O-])nn1Cc1ccccc1	none
Cc1ccc(C)c(/C=C2\N=C(c3ccccc3F)OC2=O)c1	tim10-1 inh 40, tim23-1 inh 53, TIM10 inh 46 | tim10-1 confirm 57 | tim10 confirm 53 | tim23-1 confirm 54
CC1(C)CC(=O)C2=C(C1)Oc1nc3ccccc3cc1C2C(C#N)C#N (stereo unspecified)	tim10-1 inh 61, tim23-1 inh 63, TIM10 inh 54 (no result: PfHsp90 set2) | tim10-1 confirm 59 | tim10 confirm 63 | tim23-1 confirm 68
N#CCSc1nc2c(cc1C#N)CCCCCC2	none
COc1ccc(/C=C(\C#N)C(=O)NCc2ccccc2)cc1O	none
Cc1ccc(/C(N)=N/OC(=O)c2ccc(Cl)cc2Cl)cc1	tim10-1 inh 47, tim23-1 inh 80, TIM10 inh 88 | tim10-1 confirm inactive | tim10 confirm inactive | tim23-1 confirm 44
CN(C)CCCN(C(=O)c1ccc2c(c1)OCCO2)c1nc2cc3c(cc2s1)OCO3	none
COc1ccc(Br)cc1C(=O)NC(=S)Nc1ccc(CN2CCOCC2)cc1	tim10-1 inh 55, tim23-1 inh 51 | tim10-1 confirm inactive | tim23-1 confirm 57
Brc1ccc2c(c1)OCCOCCOc1cc(Br)ccc1OCCOCCOCCO2	tim10-1 inh 57, tim23-1 inh 62 | tim10-1 confirm 62 | tim23-1 confirm 72
COc1ccc(S(=O)(=O)NCc2ccccn2)cc1NC(=O)c1ccccc1C	none
CCOC(=O)C1CCN(CCC(=O)Nc2cccc(Cl)c2)CC1	none (no result: PfHsp90 set2)
O=C1Cc2cc(NS(=O)(=O)c3cc(F)ccc3F)cc3c2N1CCC3	none (no result: PfHsp90 set2)
C=CCc1cccc(/C=N/NC(=O)c2ccccc2Br)c1O	tim10-1 inh 44, tim23-1 inh 62, TIM10 inh 64 | tim10-1 confirm inactive | tim10 confirm 58 | tim23-1 confirm 61
O=C(OCc1nnc(-c2ccc(Cl)cc2)o1)c1ccncc1	none
CCn1c(-c2ccccc2O)n[nH]c1=S	none
NNc1nc(-c2ccccc2)cc(-c2ccccc2)n1	tim10-1 inh 43, tim23-1 inh 55, TIM10 inh 49 | tim10-1 confirm 48 | tim10 confirm inactive | tim23-1 confirm 56
CCCc1nnc(NC(=O)CCC(=O)N2CCN(Cc3ccc(Cl)cc3)CC2)s1	none
O=C(NC(c1ccccc1)C(Cl)(Cl)Cl)c1ccccc1 (stereo unspecified)	none
O=c1oc(-c2ccco2)nc2sc3c(c12)CCCC3	tim10-1 inh 46, tim23-1 inh 54, TIM10 inh 47 | tim10-1 confirm 31 | tim10 confirm 43 | tim23-1 confirm 42
COc1cc(/C=C/C(=O)c2ccc(Cl)s2)cc(OC)c1O	tim10-1 inh 62, tim23-1 inh 67, TIM10 inh 43 | tim10-1 confirm 59 | tim10 confirm 44 | tim23-1 confirm 53
COc1ccc2nc3sc(C(=O)N4CCN(C)CC4)cc3cc2c1	none
CN(/N=C/c1ccccc1Cl)c1ncc(Cl)cc1C(F)(F)F	none
Cc1cccn2c(=O)c(C=O)c(N3CCCCCC3)nc12	tim10-1 inh 46, tim23-1 inh 58 | tim10-1 confirm 43 | tim23-1 confirm 46
NNC(=O)c1nc(-c2ccccc2)cc(-c2ccccc2)n1	tim10-1 inh 42, tim23-1 inh 63 | tim10-1 confirm inactive | tim23-1 confirm 67
COc1ccc(Cn2c(SCc3ccccc3C)nc3cc(OC)c(OC)cc3c2=N)cc1	tim10-1 inh 50, tim23-1 inh 51 | tim10-1 confirm inactive | tim23-1 confirm inactive
O=C(NCCN1C(=O)S/C(=C\c2ccc(Cl)cc2Cl)C1=O)C1=COCCO1	tim10-1 inh 41, tim23-1 inh 57, TIM10 inh 47 | tim10-1 confirm 47 | tim10 confirm 48 | tim23-1 confirm 67
N#C/C(=C/c1ccc(N2CCCCCC2)o1)c1ccc(F)cc1	tim10-1 inh 62, tim23-1 inh 60, TIM10 inh 42 | tim10-1 confirm inactive | tim10 confirm 58 | tim23-1 confirm 69
O=C(NC(=S)Nc1cccc(F)c1)c1cccc([N+](=O)[O-])c1	tim10-1 inh 49, tim23-1 inh 54 | tim10-1 confirm inactive | tim23-1 confirm 52
